This is one part of a sample in which hits are shown more often than they occur.
AMA1-RON2 inh – AMA1-RON2 (P. falciparum) interaction inhibition; AlphaScreen AMA1-biotinylated RON2 peptide binding; Potency, µM (top dose mostly 58.2 µM), inactives show top-dose activity change, negative = inhibition, usual class: inhibitors; 360,000 compounds, 0.2% hits; AID 720542;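 also: potency is read from the fitted curve at half-maximal effect; 0% = vehicle wells and -100% = peptide control; nearly all actives have a fitted effect of over 45% in size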
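AMA1 (3D7) with his tag at 25 nM final met compounds first, then biotinylated RON2 peptide at 25 nM; detection used donor plus acceptor beads, 10 µg/mL apiece, read by AlphaScreen after 30 min at room temperature.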
SARS PLpro yeast – blocks SARS-CoV papain-like protease in a yeast assay; S. cerevisiae expressing SARS-CoV PLpro, growth rescue; 330,000 compounds, 0.19% hits; Potency, µM (titrated, usually from 32.9 µM), inactives show at the top dose activity, positive = growth rescue, usual class: activators; AID 485353; calls by dose curve; also: potency is read from the fitted curve at half-maximal effect; 0% is about no effect; nearly all actives have a fitted effect of over 55% in size
AmpC inh no detg – inhibitors of E. coli AmpC beta-lactamase without detergent; AmpC nitrocefin hydrolysis, absorbance 480 nm, 0.0001% Triton; AID 485341; Potency, µM (titrated, usually from 57.1 µM), for inactives: top-dose activity change, negative = inhibition, hits mostly inhibitors; 330,000 compounds, 0.52% hits; P00811;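 also: potency is read from the fitted curve at half-maximal effect; plate controls were no compound for no effect and no enzyme for full effect; nearly all actives have a fitted effect of over 20% in size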
Target sequence (P00811 whole entry, looked up): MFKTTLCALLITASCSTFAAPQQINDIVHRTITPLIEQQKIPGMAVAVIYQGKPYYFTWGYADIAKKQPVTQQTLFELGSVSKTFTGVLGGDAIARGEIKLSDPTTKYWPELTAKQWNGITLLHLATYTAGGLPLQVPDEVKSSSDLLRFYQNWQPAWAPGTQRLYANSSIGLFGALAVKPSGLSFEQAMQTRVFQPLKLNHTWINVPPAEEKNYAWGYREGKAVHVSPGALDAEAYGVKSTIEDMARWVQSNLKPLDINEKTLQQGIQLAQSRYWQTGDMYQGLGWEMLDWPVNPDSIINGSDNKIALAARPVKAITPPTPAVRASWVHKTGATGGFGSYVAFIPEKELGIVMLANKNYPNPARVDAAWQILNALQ
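20 mM phosphate pH 7.0 + 0.01% (detergent screen) or 0.0001% Triton X-100; 5.3 nM AmpC reagent; cpd preinc 15 min RT; nitrocefin (800 uM stock) to start; A480 q20 s × 4 min; Activity was normalised to no-enzyme and no-compound control wells.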
Shiga toxin inh – blocks Shiga toxin action in Vero cells. 290,000 compounds, 9.2% hits. Vero cells, Shiga toxin protein synthesis inhibition reporter. inhibition, % at 38.7 µM. AID 2315; in the data active = inhibition mostly above about 28%, no sharp cut-off; inactive = mostly below about 43%; also: 0% is about no effect
Cycloheximide cs – counter-screen hit for Shiga toxin inhibitors, cycloheximide; cell reporter, cycloheximide protein synthesis inhibition counterscreen; max response, %; 300,000 compounds, 12% hits; in the data active = max response mostly above about 13%, no sharp cut-off; inactive = mostly below about 14%; also: read at 38.3 µM for the half of the compounds with a filed dose; 0% is about no effect
AmpC detergent – AmpC beta-lactamase inhibition with detergent present; P00811; AmpC hydrolysis of nitrocefin, absorbance 480 nm, 0.01% Triton; Potency, µM (titrated, usually from 114 µM), for inactives: at the top dose activity change, negative = inhibition, usual class: inhibitors; 370,000 compounds, 0.041% hits; AID 485294;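 also: potency is read from the fitted curve at half-maximal effect; 0% = no-compound wells and -100% = no-enzyme wells; nearly all actives have a fitted effect of over 25% in size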
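AmpC (5.3 nM in the dispensed reagent) in 20 mM phosphate pH 7.0 with 0.01% (detergent screen) or 0.0001% Triton X-100 was preincubated with compounds for 15 min at room temperature. Nitrocefin was then added from an 800 uM solution, and hydrolysis was followed at 480 nm.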
The depositor's hits bear a star; [ ] = another dose, or the depositor's remark. Unless noted, calls follow the shape of the dose curve; as a rule, active = well fitted curve in the direction sought with a large enough effect; inconclusive = small, poorly fitted or top-dose-only effect, or another doubt; inactive = no such curve, though single readings can be large; an effect the other way counts as inactive or inconclusive.

For O/N=C(\c1ccc(Cl)cc1)c1cc2ccccc2o1 the results were AMA1-RON2 inh -6%, SARS PLpro yeast -15%, AmpC inh no detg -31%, Shiga toxin inh -5, Cycloheximide cs -2 and AmpC detergent -4%.
Screening O=C(O)c1ccc(N/N=C/c2cn(Cc3ccc(F)cc3)c3ccccc23)cc1 returned AMA1-RON2 inh -23%, SARS PLpro yeast -2%, AmpC inh no detg -55%, Shiga toxin inh 70*, Cycloheximide cs 29* and AmpC detergent -1%.
`COc1ccc(/C=C(/NC(=O)c2ccccc2)C(=O)N2CCCC2)cc1OC` gave AMA1-RON2 inh -2%, SARS PLpro yeast 2%, AmpC inh no detg 3%, Shiga toxin inh -6, Cycloheximide cs -3 and AmpC detergent -2%.
Cc1cc(C(F)(F)F)nn1CC(=O)NCC1CCCO1 (stereo not given) was read as AMA1-RON2 inh 1%, SARS PLpro yeast 4%, AmpC inh no detg -3%, Shiga toxin inh -25, Cycloheximide cs -5 and AmpC detergent inconclusive.
CCc1nc2c(OCc3ccc(OC(F)F)cc3)cccn2c1N(C)C(=O)c1ccco1 was read as AMA1-RON2 inh -4%.
For Cn1c(=O)[nH]c(=O)c2c1nc(Br)n2C/C=N/Nc1ccccc1 the results were AMA1-RON2 inh 9%, SARS PLpro yeast -1%, AmpC inh no detg -20%, Shiga toxin inh -6, Cycloheximide cs 9 and AmpC detergent 0%.
For COc1cccc(-n2nnnc2SCC(=O)NCCc2ccccc2)c1 the results were AMA1-RON2 inh -1%, SARS PLpro yeast -1%, AmpC inh no detg -5%, Shiga toxin inh 18, Cycloheximide cs -5 and AmpC detergent inconclusive.
Screening Cc1nonc1C(=O)N/N=C/c1ccncc1 returned AMA1-RON2 inh -2%, SARS PLpro yeast -1%, AmpC inh no detg -15%, Shiga toxin inh 51*, Cycloheximide cs 29* and AmpC detergent 2%.
Screening Fc1ccc(Nc2cccc3nccnc23)cc1 returned AMA1-RON2 inh -20%, SARS PLpro yeast 0%, AmpC inh no detg -2%, Shiga toxin inh 47*, Cycloheximide cs 22* and AmpC detergent -3%.
For O=C1CC(c2ccccc2)n2nc(NC(=O)c3ccccc3)nc2N1 (stereo not given) the results were AMA1-RON2 inh 15%, SARS PLpro yeast 1%, AmpC inh no detg 3%, Shiga toxin inh -5, Cycloheximide cs 0 and AmpC detergent -12%.
`O=c1cc2oc3cc(O)c(O)cc3c(-c3ccccc3[N+](=O)[O-])c-2cc1O` gave AMA1-RON2 inh 0.71µM*, SARS PLpro yeast inconclusive, AmpC inh no detg 1.1µM*, Shiga toxin inh -1, Cycloheximide cs -8 and AmpC detergent -7%.
For COc1ccc(N(CC(=O)NCCc2ccccc2)C(=O)CCC(=O)Nc2nccs2)c(OC)c1 the results were AMA1-RON2 inh -1%, SARS PLpro yeast 1%, AmpC inh no detg 63%, Shiga toxin inh -9, Cycloheximide cs -3 and AmpC detergent -9%.
For Cc1cccc(NS(=O)(=O)c2coc(C(N)=O)c2)c1C the results were AMA1-RON2 inh 0%, SARS PLpro yeast inconclusive, AmpC inh no detg -7%, Shiga toxin inh -2, Cycloheximide cs -1 and AmpC detergent -9%.
`Cc1nnsc1C(=O)N/N=C/c1ccccc1` gave AMA1-RON2 inh -2%, SARS PLpro yeast -32%, AmpC inh no detg 5%, Shiga toxin inh 4, Cycloheximide cs 4 and AmpC detergent -3%.
Screening Fc1ccc(CNc2nc(-c3cccnc3)nc3ccccc23)cc1 returned AMA1-RON2 inh 3%, SARS PLpro yeast -13%, AmpC inh no detg -27%, Shiga toxin inh -6, Cycloheximide cs 7 and AmpC detergent -12%.
For CCc1ccc(NC(=O)c2ccc(-c3ccccc3)s2)cc1 the results were AmpC detergent -1%.
`COCCCNC(=O)c1ccc(-c2csc(C)n2)cc1` gave AMA1-RON2 inh 16%, SARS PLpro yeast -4%, AmpC inh no detg -5%, Shiga toxin inh 90*, Cycloheximide cs 38* and AmpC detergent 4%.
Cc1cc2ncn(C(=O)N3CCC(C)CC3)c2cc1C was read as AMA1-RON2 inh 1%, SARS PLpro yeast 22%, AmpC inh no detg 3%, Shiga toxin inh 67*, Cycloheximide cs 28* and AmpC detergent -14%.
For C=CCOC(=O)/C(=C\c1cccc2ccccc12)NC(=O)c1ccccc1 the results were AMA1-RON2 inh -6%, SARS PLpro yeast -3%, AmpC inh no detg 9%, Shiga toxin inh 22, Cycloheximide cs 36* and AmpC detergent -10%.
For CNC(=S)N1CCN(c2nc(-c3ccc(Cl)cc3)cs2)CC1 the results were AMA1-RON2 inh inconclusive, SARS PLpro yeast -3%, AmpC inh no detg 4%, Shiga toxin inh 21, Cycloheximide cs 16* and AmpC detergent 0%.
Cc1ccccc1C(=O)Nc1ccccc1NC(=O)c1ccccc1Br was read as AMA1-RON2 inh -7%, SARS PLpro yeast 2%, AmpC inh no detg -28%, Shiga toxin inh 1, Cycloheximide cs -4 and AmpC detergent -4%.
CCCC(C)C(=O)Nc1ccc(Cl)cn1 (stereo not given) was read as AMA1-RON2 inh -14%, SARS PLpro yeast 1%, AmpC inh no detg -18%, Shiga toxin inh 47*, Cycloheximide cs 8.0* and AmpC detergent -8%.
Screening COc1ccc(CNC(=S)NCc2ccc(F)cc2)cc1OC returned AMA1-RON2 inh 1%, SARS PLpro yeast 1%, AmpC inh no detg -28%, Shiga toxin inh -13, Cycloheximide cs 6 and AmpC detergent inconclusive.
Screening O=C(Nc1nnc(Cc2ccccc2)s1)c1cccs1 returned AMA1-RON2 inh 4%, SARS PLpro yeast -6%, AmpC inh no detg -22%, Shiga toxin inh 41, Cycloheximide cs 25* and AmpC detergent -7%.
`CC(OC(=O)C1COc2ccccc2O1)C(=O)c1ccccc1` (stereo not given) gave AMA1-RON2 inh 15%.
Screening COc1ccc(CCNc2oc(COc3ccc(Br)cc3)nc2C#N)cc1OC returned AMA1-RON2 inh -2%, SARS PLpro yeast -2%, AmpC inh no detg 25%, Shiga toxin inh -4, Cycloheximide cs -6 and AmpC detergent -17%.
Screening CN(c1ccc(C(=O)Nc2ccc(Cl)cn2)cc1)S(=O)(=O)c1ccccc1 returned AMA1-RON2 inh 0%, SARS PLpro yeast -2%, AmpC inh no detg -30%, Shiga toxin inh 20, Cycloheximide cs 12 and AmpC detergent -6%.
`COc1ccccc1N1CCN(C(=O)CCSCc2ccccc2F)CC1` gave AMA1-RON2 inh 7%, SARS PLpro yeast 1%, AmpC inh no detg 132%, Shiga toxin inh 49*, Cycloheximide cs 20 and AmpC detergent inconclusive.
